A short description of this assay: HDAC Secondary Assay for qHTS Assay for Epigenetic Modulators. The note with it: HeLa nuclear extract HDAC activity, fluorogenic substrate, 20 min; at 48 µM; hits give low values. The source says: NIH Molecular Libraries Screening Centers Network [MLSCN] NIH Chemical Genomics Center [NCGC] MLSCN Grant: 1 X01 MH079860-01 Assay Provider: Elisabeth D. Martinez, University of Texas SW Medical Center NCGC Assay Overview: This secondary assay characterizes selected actives identified in the qHTS of the Locus Derepression (LDR) assay (PubChem AID 597). The LDR assay detects the derepression of a GFP reporter that is stably integrated in a region of the genome of murine c127i mammary cells that is presumably silenced. Compounds that cause derepression of the locus to express GFP are identified by enumerating GFP positive cells using a laser-scanning microplate cytometer. […]
NCGC Assay Protocol Summary HeLa nuclear extracts and acetylated profluorescent substrate were incubated with vehicle, 0.5 uM TSA, or 48 uM indicated LDR compound for 20 min at ambient temperature and fluorescence was measured. Background-subtracted activity was expressed as a percent of uninhibited extract. […] For further details, see R.L. Johnson, W. Huang, A. Jadhav, C.P. Austin, J. Inglese, E.D. Martinez, A Quantitative High-Throughput Screen Identifies Potential Epigenetic Modulators of Gene Expression, Analytical Biochemistry (2007), doi: 10.1016/j.ab.2007.12.028
In general terms: Quantitative high-throughput screening tests each substance at several concentrations.

These results are taken from PubChem BioAssay AID1035 (National Center for Advancing Translational Sciences (NCATS), 2008).

Values without a mark were called inactive. How the calls were made is not given here.

Take `CN1CSC(=S)N(C)C1`: the remaining HDAC activity was 102%.
